Usually AC50 stands for the midpoint of the concentration-response curve, whichever way the signal moves.

The source made the active and inactive calls. The calls were made as follows: active = hit-call score of the fitted dose curve at least 0.9, where 1 is the maximum; inactive = score below 0.9.

Here are results for 27 compounds from PubChem BioAssay (EPA / NIEHS).

Chain of Tumor necrosis factor (Homo sapiens) (P01375 whole entry, looked up): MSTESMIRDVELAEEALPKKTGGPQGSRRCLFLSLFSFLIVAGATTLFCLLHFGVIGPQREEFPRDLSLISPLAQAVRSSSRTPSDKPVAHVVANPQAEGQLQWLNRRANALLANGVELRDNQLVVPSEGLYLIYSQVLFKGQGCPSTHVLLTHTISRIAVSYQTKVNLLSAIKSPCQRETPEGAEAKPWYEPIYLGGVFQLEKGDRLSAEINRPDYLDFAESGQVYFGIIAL

Read-out in the assay: Tumor necrosis factor (Homo sapiens) (UniProt P01375)
Put plainly: BSK_BT_xTNFa: BioMAP Diversity Plus: BT Assay for Tumor necrosis factor alpha (TNF-alpha) Biomarker Activity (AID 2284230). The note with it: primary human B cells with PBMC. As to the method:
BSK_BT is a cell-based, multiplexed-readout assay that uses B cell and peripheral blood mononuclear cells, a human vascular primary cell co-culture, with measurements taken at 24 hours after chemical dosing in a microplate: 96-well plate.BSK_BT_xTNFa is an assay component of the BSK_BT assay. It measures secreted TNF-alpha related to regulation of gene expression using LumineX xMAP technology.Data from the assay component BSK_BT_xTNFa was analyzed at the endpoint, BSK_BT_xTNFa, in the positive analysis fitting direction relative to DMSO as the negative control and baseline of activity. Using a type of cytokine quantitation reporter, gain or loss-of-signal activity can be used to understand protein changes. To generalize the intended target to other relatable targets, this assay endpoint is annotated to the 'cytokine' intended target family, where the subfamily is 'inflammatory factor'.
The levels of cell surface (or secreted, indicated by the prefix "s") biomarker endpoints were measured by ELISA. Overt cytotoxicity to cells in confluent adherent cultures (all systems other than the BT system) was assessed by measuring total protein levels using sulforhodamine B (SRB) staining in parallel cultures at the time of biomarker measurements, indicated as SRB endpoints. For proliferation assays for adherent cell types, individual cell types are cultured at sub-confluence and relative cell numbers quantified by SRB staining at time points optimized for each system (48 h: 3C and CASM3C systems; 72 h: BT and HDF3CGF systems; 96 h: SAg system). SRB was performed by staining cells with 0.1% SRB after fixation with 10% TCA and reading wells at 560 nm.Viability and proliferation of PBMC (T cells) was quantified by Alamar Blue reduction for the SAg and BT systems. For PBMC viability (referred to as PBMC Cytotoxicity within the assay endpoint names), cells were plated (75,000/well in a 96-well plate) and then chemical samples added for 1 h before addition of activators, SEB and TSST-1 (20 ng/mL final concentration each). Cells were incubated for 90 h. Then, Alamar Blue (20 uL/well) (Invitrogen, Cat DAL1100) was added for 6 h, and the plates were read with a fluorescence microplate reader at 546/580 nm (excitation/emission). For PBMC proliferation, cells were plated and activated as above but incubated for only 16 h prior to addition of Alamar Blue. Plates were read after 6 h.
Take `O=c1c2ccccc2oc2ccccc12`: the outcome was inactive. For `CCCCCCCCc1ccc(Nc2ccc(CCCCCCCC)cc2)cc1`, the outcome was inactive. For the compound `c1ccc2c(c1)ccc1cc3c(ccc4ccccc43)cc12`, the result was inactive. Turning to `C#CC1(O)CC[C@H]2[C@@H]3CCC4=CCCC[C@@H]4[C@H]3CC[C@@]21C` (some centres not stated), the AC50 was 34.2 µM (active). On the same count and under the same terms, with `COCc1c(C(C)C)nc(C(C)C)c(/C=C/[C@@H](O)C[C@@H](O)CC(=O)O)c1-c1ccc(F)cc1` the figure was 0.512 µM (active). Take `N#[N+]c1ccc2c(S(=O)(=O)[O-])cccc2c1O`: the outcome was inactive.

Take `CC(C)C(=O)C(C)C`: the outcome was inactive.

With `O=Nc1ccc(O)cc1`, the outcome was inactive. Turning to `CC(C)(c1cc(Br)c(OCCO)c(Br)c1)c1cc(Br)c(OCCO)c(Br)c1`, the concentration at half-maximal activity (AC50) is 30.2 µM (active). As to `S=C(NC1CCCCC1)NC1CCCCC1`, the result was inactive. Regarding `CCCCC/C=C\C/C=C\CCCCCCCC(=O)OC`, the AC50 was 30 µM (active). For the compound `C/C=C\C/C=C/CCCCCCCCOC(C)=O`, the half-maximal activity concentration (AC50) was 20 µM (active).

On to `CCCCCCCCCCCCCCCC[N+](C)(C)CC`, for which the AC50 is 12 µM (active).

As to `CCOc1nc(F)cc2nc(S(=O)(=O)Nc3c(Cl)cccc3C(=O)OC)nn12`, the outcome was inactive. Consider `CC1OC1C1CCC2(C)OC2C1` (configuration not stated), for which the outcome was inactive. For `CCO[Si](CCCN=C=O)(OCC)OCC`, the result was inactive. In the case of `CCCCC(CC)COC(=O)c1ccccc1O` (configuration not stated), the outcome was inactive. Regarding `O=C(Cl)c1cc(C(=O)Cl)cc(C(=O)Cl)c1`, the half-maximal activity concentration (AC50) was 31.9 µM (active). Take `c1ccc(-c2ccccn2)nc1`: the outcome was inactive.

Turning to `C=CC=CC=CCCCCC`, the outcome was inactive. Regarding `O=C(Nc1ccccc1SSc1ccccc1NC(=O)c1ccccc1)c1ccccc1`, the AC50 was 11.7 µM (active).

On to `c1ccc2c(c1)ccc1ncccc12`, for which the outcome was inactive. As to `C=CCOc1c(Br)cc(Br)cc1Br`, the result was inactive. In the case of `C=CC(=O)OCC(Br)CBr` (configuration not stated), the AC50 was 28.1 µM (active). Regarding `C=CCOCC(O)CCl` (configuration not stated), the outcome was inactive. Consider `COc1ccc2nc(N)sc2c1`, for which the result was inactive.

On to `CCCCNc1ccc(NCCCC)c2c1C(=O)c1ccccc1C2=O`, for which the outcome was inactive.
